# The supplement of paper PMC11001985
# Values without a mark were called inactive.
# Compound: C#CCNC(=O)CCSSCCC(=O)NCCc1ccc(C=O)c(C=O)c1
# Test: lysine labeling ratio R10:1 (500 µM / 50 µM probe), SILAC-ABPP in living cells; higher = lower intrinsic lysine reactivity toward the probe, active = 2 or less
# Settings: HeLa; probe concentrations 500 vs 50 µM
# Method in brief: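 For each lysine, R is the median over forward and reverse replicates of the filtered median MS1 peptide ratio of high probe to low probe. The probe, an alkyne-tagged, disulfide-linked lysine probe, was given at 500 µM or 50 µM to living SILAC light and heavy HeLa cells in PBS at room temperature, with label swaps. Values are capped at 20.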
# Chain of UniProt P21333 (P21333 whole entry): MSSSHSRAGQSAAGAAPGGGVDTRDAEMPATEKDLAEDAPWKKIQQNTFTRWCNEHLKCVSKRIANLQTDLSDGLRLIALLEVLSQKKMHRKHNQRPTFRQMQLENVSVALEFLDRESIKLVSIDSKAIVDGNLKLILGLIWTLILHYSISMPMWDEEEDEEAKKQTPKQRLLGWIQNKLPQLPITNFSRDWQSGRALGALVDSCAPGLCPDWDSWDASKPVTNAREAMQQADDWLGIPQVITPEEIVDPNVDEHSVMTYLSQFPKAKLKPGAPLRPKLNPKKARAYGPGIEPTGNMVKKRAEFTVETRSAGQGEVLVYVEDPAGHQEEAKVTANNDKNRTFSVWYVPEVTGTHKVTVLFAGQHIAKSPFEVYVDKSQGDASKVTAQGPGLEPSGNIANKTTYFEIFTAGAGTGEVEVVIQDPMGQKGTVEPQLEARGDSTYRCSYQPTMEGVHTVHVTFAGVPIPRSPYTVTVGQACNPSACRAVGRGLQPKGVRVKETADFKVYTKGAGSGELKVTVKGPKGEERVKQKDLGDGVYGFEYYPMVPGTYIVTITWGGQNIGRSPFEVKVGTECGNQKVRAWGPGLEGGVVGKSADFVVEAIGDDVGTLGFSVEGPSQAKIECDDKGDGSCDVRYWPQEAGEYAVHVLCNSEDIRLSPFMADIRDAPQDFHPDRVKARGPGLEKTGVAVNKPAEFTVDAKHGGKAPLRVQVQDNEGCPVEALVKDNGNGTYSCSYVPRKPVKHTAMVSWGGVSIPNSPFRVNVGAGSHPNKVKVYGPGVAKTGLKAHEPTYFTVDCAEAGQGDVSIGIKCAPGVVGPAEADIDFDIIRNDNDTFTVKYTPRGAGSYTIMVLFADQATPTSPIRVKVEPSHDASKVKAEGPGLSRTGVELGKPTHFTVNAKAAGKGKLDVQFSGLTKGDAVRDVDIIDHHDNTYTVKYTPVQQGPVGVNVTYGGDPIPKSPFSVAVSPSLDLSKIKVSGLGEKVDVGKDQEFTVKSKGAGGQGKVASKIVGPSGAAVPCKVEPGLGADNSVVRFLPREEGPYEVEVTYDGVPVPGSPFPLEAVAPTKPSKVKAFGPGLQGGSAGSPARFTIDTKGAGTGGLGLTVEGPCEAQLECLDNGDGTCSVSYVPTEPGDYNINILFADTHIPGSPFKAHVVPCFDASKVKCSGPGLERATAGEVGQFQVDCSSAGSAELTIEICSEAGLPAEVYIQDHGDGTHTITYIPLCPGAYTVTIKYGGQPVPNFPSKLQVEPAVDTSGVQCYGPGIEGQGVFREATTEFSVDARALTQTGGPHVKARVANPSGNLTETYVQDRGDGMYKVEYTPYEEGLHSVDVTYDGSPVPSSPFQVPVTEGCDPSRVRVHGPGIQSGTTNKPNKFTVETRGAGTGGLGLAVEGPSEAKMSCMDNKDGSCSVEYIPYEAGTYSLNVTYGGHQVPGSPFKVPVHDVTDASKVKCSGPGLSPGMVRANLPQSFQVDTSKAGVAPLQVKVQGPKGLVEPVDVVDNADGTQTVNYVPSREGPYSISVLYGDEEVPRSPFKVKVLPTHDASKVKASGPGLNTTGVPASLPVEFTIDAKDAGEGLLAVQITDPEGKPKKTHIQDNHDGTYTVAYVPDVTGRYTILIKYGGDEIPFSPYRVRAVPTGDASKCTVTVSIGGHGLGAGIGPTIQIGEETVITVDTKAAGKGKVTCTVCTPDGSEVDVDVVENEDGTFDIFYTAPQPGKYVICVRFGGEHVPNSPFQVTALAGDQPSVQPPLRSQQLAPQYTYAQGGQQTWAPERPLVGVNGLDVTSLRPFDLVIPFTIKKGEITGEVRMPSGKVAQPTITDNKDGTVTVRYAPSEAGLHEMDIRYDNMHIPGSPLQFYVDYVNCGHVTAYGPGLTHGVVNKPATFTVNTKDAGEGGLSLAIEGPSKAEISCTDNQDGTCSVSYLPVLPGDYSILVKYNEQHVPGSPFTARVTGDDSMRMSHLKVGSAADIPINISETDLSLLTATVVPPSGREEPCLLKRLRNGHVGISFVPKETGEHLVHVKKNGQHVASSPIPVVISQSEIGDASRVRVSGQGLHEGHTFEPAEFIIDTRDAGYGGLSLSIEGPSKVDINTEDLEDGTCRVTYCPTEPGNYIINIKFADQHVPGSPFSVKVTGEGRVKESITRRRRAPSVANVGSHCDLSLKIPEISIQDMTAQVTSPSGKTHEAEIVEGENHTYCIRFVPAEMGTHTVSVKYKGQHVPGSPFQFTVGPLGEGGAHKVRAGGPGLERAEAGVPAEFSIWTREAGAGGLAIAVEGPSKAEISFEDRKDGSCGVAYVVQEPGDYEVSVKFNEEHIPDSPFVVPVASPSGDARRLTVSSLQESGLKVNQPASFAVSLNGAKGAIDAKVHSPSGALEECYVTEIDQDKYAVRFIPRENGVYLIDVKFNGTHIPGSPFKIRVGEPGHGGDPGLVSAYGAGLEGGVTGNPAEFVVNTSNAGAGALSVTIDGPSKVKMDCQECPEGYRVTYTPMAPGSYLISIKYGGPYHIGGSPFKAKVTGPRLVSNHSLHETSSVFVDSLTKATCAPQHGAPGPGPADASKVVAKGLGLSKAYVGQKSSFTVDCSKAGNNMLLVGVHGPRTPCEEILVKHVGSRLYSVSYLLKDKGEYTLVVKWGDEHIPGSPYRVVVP
# Chain of UniProt P18084 (P18084 whole entry): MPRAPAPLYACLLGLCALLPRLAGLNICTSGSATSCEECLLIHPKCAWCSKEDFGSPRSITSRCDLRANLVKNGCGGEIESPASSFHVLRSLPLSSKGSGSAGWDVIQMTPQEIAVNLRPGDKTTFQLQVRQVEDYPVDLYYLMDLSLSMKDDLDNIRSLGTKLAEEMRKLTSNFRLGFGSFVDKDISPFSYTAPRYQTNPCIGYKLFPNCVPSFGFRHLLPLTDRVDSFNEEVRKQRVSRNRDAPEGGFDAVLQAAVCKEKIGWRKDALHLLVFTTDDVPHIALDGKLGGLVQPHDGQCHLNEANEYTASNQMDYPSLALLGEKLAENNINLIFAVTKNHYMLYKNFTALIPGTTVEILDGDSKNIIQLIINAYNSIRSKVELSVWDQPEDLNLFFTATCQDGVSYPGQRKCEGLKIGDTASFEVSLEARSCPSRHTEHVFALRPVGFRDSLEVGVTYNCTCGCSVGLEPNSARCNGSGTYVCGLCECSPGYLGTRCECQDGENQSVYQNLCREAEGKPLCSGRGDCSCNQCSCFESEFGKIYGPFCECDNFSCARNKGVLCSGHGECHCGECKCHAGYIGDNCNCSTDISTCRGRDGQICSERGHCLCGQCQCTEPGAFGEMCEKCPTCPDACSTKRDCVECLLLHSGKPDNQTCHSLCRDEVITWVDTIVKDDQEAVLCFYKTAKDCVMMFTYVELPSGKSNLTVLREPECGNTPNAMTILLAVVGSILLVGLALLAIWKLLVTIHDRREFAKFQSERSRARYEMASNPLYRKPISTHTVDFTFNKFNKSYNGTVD
# Chain of UniProt P23229 (P23229 whole entry): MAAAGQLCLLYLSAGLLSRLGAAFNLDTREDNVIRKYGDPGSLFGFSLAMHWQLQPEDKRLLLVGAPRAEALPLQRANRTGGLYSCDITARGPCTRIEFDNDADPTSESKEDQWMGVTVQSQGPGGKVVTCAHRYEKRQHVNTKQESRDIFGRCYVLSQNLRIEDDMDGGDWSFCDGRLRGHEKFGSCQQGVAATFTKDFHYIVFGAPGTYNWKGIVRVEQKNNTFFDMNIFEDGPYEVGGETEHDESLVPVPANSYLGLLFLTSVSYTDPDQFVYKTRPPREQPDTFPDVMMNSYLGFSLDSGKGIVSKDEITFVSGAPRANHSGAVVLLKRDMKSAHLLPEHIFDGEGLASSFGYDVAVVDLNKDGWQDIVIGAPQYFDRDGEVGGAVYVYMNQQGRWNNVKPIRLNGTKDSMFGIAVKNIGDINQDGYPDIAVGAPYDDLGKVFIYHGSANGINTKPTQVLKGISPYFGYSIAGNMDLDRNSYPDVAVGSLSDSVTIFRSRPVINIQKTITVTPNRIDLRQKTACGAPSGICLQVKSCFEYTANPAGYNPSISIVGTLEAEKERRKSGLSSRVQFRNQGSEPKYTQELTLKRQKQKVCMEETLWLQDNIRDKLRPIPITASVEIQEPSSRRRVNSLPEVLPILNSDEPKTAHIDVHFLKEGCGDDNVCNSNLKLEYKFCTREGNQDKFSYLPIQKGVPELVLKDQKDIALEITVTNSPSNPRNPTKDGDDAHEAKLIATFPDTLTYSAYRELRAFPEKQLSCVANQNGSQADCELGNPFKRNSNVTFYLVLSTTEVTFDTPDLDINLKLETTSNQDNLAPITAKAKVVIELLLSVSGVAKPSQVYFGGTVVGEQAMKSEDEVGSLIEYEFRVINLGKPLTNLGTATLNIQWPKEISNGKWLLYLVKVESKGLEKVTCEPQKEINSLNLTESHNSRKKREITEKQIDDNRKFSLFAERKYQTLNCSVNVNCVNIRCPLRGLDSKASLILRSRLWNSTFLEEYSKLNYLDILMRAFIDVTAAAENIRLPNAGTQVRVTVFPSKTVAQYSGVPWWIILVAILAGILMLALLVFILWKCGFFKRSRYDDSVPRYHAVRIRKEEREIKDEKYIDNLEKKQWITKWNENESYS
# Chain of UniProt Q8NC51 (Q8NC51 whole entry): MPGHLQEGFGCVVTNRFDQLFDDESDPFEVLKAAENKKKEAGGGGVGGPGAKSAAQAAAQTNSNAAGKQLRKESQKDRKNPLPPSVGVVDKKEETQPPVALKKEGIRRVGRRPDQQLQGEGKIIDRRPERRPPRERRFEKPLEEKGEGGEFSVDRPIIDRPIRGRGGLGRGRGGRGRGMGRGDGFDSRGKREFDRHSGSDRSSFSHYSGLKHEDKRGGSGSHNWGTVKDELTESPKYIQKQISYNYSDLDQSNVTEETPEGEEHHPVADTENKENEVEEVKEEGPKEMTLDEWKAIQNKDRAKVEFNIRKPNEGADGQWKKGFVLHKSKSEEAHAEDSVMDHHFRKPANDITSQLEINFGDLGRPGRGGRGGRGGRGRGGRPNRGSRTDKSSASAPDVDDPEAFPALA
row,Target,lysine labeling ratio R10:1
1,ITGB5 (lysine site: K163) (UniProt P18084),2.53
2,G6PD (lysine site: K497) (UniProt P11413),3.47
3,HNRNPU (lysine site: K186) (UniProt Q00839),4.06
4,RPL14 (lysine site: K85) (UniProt P50914),1.23 (active)
5,FLNA (lysine site: K523) (UniProt P21333),3.84
6,KTN1 (lysine site: K559) (UniProt Q86UP2),1.4 (active)
7,UniProt P05186 (lysine site: K74),6.22
8,MCAM (lysine site: K236) (UniProt P43121),6.1
9,INSR (lysine site: K903) (UniProt P06213),2.04
10,UniProt Q15149 (lysine site: K4205),1.51 (active)
11,ECH1 (lysine site: K231) (UniProt Q13011),1.7 (active)
12,ITGA6 (lysine site: K946) (UniProt P23229),2.37
13,UniProt Q12884 (lysine site: K591),1.95 (active)
14,UniProt Q14574 (lysine site: K180),1.97 (active)
15,DDX5 (lysine site: K490) (UniProt P17844),5.18
16,UniProt Q15149 (lysine site: K3685),6.03
17,EPHA2 (lysine site: K441) (UniProt P29317),7.45
18,UniProt Q15149 (lysine site: K4480),1.74 (active)
19,FLNB (lysine site: K976) (UniProt O75369),1.86 (active)
20,FLNA (lysine site: K837) (UniProt P21333),4.31

row,Target,lysine labeling ratio R10:1
1,C1QBP (lysine site: K91) (UniProt Q07021),0.97 (active)
2,UniProt Q9NRD8 (lysine site: K530),6.54
3,CDK5 (lysine site: K33) (UniProt Q00535),6.8
4,SHMT2 (lysine site: K181) (UniProt P34897),1.17 (active)
5,DNASE1L1 (lysine site: K33) (UniProt P49184),11
6,FZD6 (lysine site: K149) (UniProt O60353),0.883 (active)
7,UniProt Q15149 (lysine site: K2903),2.51
8,PDIA4 (lysine site: K145) (UniProt P13667),0.551 (active)
9,MSN (lysine site: K458) (UniProt P26038),1.55 (active)
10,ITGA6 (lysine site: K569) (UniProt P23229),2.54
11,CELSR2 (lysine site: K2176) (UniProt Q9HCU4),4.05
12,CLTC (lysine site: K1612) (UniProt Q00610),4.67
13,UniProt P20591 (lysine site: K505),2.52
14,FLNA (lysine site: K2025) (UniProt P21333),3.25
15,SERBP1 (lysine site: K303) (UniProt Q8NC51),2.74
16,GPC1 (lysine site: K363) (UniProt P35052),7.78
17,FRAS1 (lysine site: K1158) (UniProt Q86XX4),1.34 (active)
18,ITGB5 (lysine site: K170) (UniProt P18084),3.44
19,SEMA3C (lysine site: K158) (UniProt Q99985),5.63
20,TPM4 (lysine site: K13) (UniProt P67936),3.28
